pCIP destab: lowers stability of the mouse p/CIP coactivator protein; AID 1984; F442A p/CIP-EGFP cells, EGFP fluorescence, 16 h; hit rate 0.01% among 290,000; decrease of EGFP signal, % at 10 µM;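 active = EGFP signal decrease of at least 30% at 10 µM or well 3 SD below plate mean, unless failing retest; inactive = the rest, including hits failing retest or dose response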
MIN6 prolif: inducers of beta-cell replication in MIN6 cells; hit rate 0.29% among 330,000; MIN6 cells proliferation, ATPlite luminescence, 48 h; cells starved in 0.2% serum; 100% = growth in 10% serum; AID 2380; proliferation, % at 10 µM;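 active = compounds whose signal lies at least 3.5 SD above the mean of all wells on their plate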
OPRM1-OPRD1 ag: OPRM1-OPRD1 heterodimerization agonism | P35372+P41143 | cells, luminescence | activation, % at 9.3 µM | hit rate 0.3% among 340,000 | AID 504326
HTR5A inv ctr: HTR5A inverse agonism, opioid heterodimer counter-screen | hit rate 0.083% among 340,000 | P47898 | HTR5A cell line, luminescence | inhibition, % at 9.3 µM; in the data active = inhibition mostly above about 23%, no sharp cut-off; inactive = mostly below about 18%
OPRM1-OPRD1 inv: inverse agonists of human mu-delta opioid receptor heterodimerization | AID 504357 | inhibition, % at 9.3 µM | hit rate 0.21% among 340,000 | cell-based MOR-DOR heterodimer luminescence, inverse agonism | P35372+P41143; in the data active = inhibition above about 22%, passing the limit was not always enough
HTR5A ag: activates human HTR5A in OPRM1-OPRD1 agonist counter-screen; P47898; HTR5A agonist assay, luminescence, cell-based; activation, % at 9.3 µM; hit rate 0.61% among 340,000; AID 504692; in the data active = activation mostly above about 9.5%, no sharp cut-off; inactive = mostly below about 7.6%
OPRM1-D1 ag cf: confirmation of human OPRM1-OPRD1 heterodimerization agonists | hit rate 45% among 830 | cells, MOR-DOR heterodimerization, luminescence complementation | shares compounds with OPRM1-OPRD1 ag | activation, % at 9.3 µM
HTR5A ag ctr2: HTR5A agonism, opioid heterodimer counter-screen; shares compounds with OPRM1-OPRD1 ag; HTR5A agonist counterscreen, cell luminescence; activation, % at 9.3 µM; hit rate 8% among 830; AID 504905; in the data active = activation above about 17%
Each line names hits and unclear results; the compound was inactive in the other large screens (follow-up assays come after a bar, where shown). Most compounds without a hit are left out; they make up all but 1.4% or so of the library. Rule as the data show it, unless noted: active = activation above about 18%; inactive = the rest.

COc1ccc(OCC(O)CNC(C)c2ccccc2)cc1 (stereo unspecified)	none
Cc1ccc(C(=O)c2c(C)oc3c2C(=O)C(=O)c2ccccc2-3)cc1	OPRM1-OPRD1 ag 34, HTR5A ag 14 | OPRM1-D1 ag cf inactive | HTR5A ag ctr2 inactive
COc1ccc(C(=O)NCC(=O)N2CCN(C(=O)c3ccco3)CC2)cc1[N+](=O)[O-]	none (no result: pCIP destab)
CN(C)c1ccc(/C=N/NC(=O)c2ccc(NC(=O)c3ccccc3)cc2)cc1	OPRM1-OPRD1 ag 19 | OPRM1-D1 ag cf 34 | HTR5A ag ctr2 20
COC(=O)c1ccc(SCC(=O)NC2CCCC2)c([N+](=O)[O-])c1	none
Cc1cc2[nH]c3c4ccccc4nc(C)c3c2cc1C	OPRM1-OPRD1 ag 35 (no result: pCIP destab, MIN6 prolif) | OPRM1-D1 ag cf 68 | HTR5A ag ctr2 inactive
CCOC(=O)C1(CC2CCCCO2)CCN(Cc2cc(F)ccc2-n2cccn2)CC1 (stereo unspecified)	OPRM1-OPRD1 ag 61 | OPRM1-D1 ag cf 66 | HTR5A ag ctr2 inactive
CN(CC(=O)Nc1ccc(Cl)cc1)C(=O)CNC(=O)c1cccs1	none (no result: pCIP destab)
CC(=O)N1CCN(C(=O)COC(=O)c2ccc(S(C)(=O)=O)cc2)CC1	none (no result: pCIP destab)
CC(Sc1nnc(C2CC2)n1C1CC1)C(=O)Nc1cccc(S(=O)(=O)N2CCOCC2)c1 (stereo unspecified)	none (no result: pCIP destab)
CCOC(=O)C1(CC2CCCCO2)CCN(Cc2c(C)cc(C)cc2-n2cccn2)CC1 (stereo unspecified)	OPRM1-OPRD1 ag 199 | OPRM1-D1 ag cf 267 | HTR5A ag ctr2 inactive
COc1ccc(-c2nnc(NC(=O)CS(=O)(=O)c3ccc(F)cc3)o2)c(OC)c1	none (no result: pCIP destab)
COc1cccc(CN(c2ccccc2C(=O)O)S(=O)(=O)c2ccc(C)cc2)c1	none (no result: pCIP destab, MIN6 prolif)
CCOC(=O)c1c(C)n(CCNC(C)=O)c2ccc(O)cc12	none
Cc1nn(C(C)C(=O)c2cccc(Cl)c2)c(C)c1[N+](=O)[O-] (stereo unspecified)	none
Nc1nc(CCl)nc(Nc2ccc3ccccc3c2)n1	OPRM1-OPRD1 ag 80 (no result: MIN6 prolif) | OPRM1-D1 ag cf inactive | HTR5A ag ctr2 inactive
CCOC(=O)C1=C(C)N(Cc2ccccc2)C(=O)NC1c1ccccc1OS(=O)(=O)c1ccccc1[N+](=O)[O-] (stereo unspecified)	OPRM1-OPRD1 ag 65 (no result: pCIP destab) | OPRM1-D1 ag cf inactive | HTR5A ag ctr2 inactive
O=C(Nc1ccccc1N1CCOCC1)c1ccc(N2CCCC2=O)cc1	none (no result: pCIP destab)
O=C(Nc1ccc2c(c1)C(=O)N(c1ccccc1)C2=O)c1cccs1	OPRM1-OPRD1 ag 18 | OPRM1-D1 ag cf inactive | HTR5A ag ctr2 inactive
CN(C)CCCN(C(=O)c1ccc(S(=O)(=O)N2CCc3ccccc32)cc1)c1nc2ccc(F)cc2s1	OPRM1-OPRD1 ag 179 | OPRM1-D1 ag cf inactive | HTR5A ag ctr2 inactive
COC(=O)C1=C(C)N(Cc2ccccc2)C(=NCc2cccc(C(F)(F)F)c2)N[C@H]1c1cccc(C(F)(F)F)c1	OPRM1-OPRD1 ag 45 (no result: pCIP destab) | OPRM1-D1 ag cf inactive | HTR5A ag ctr2 inactive
COC(=O)C1=C(C)N(Cc2ccccc2)C(=NCCc2c[nH]c3ccccc23)N[C@H]1c1cccc(C(F)(F)F)c1	OPRM1-OPRD1 ag 22 (no result: pCIP destab) | OPRM1-D1 ag cf inactive | HTR5A ag ctr2 inactive
NC(N)=NS(=O)(=O)c1ccc(NC(=S)Nc2ccc(F)cc2)cc1	none
CCN(CC)S(=O)(=O)c1ccc2c(c1)oc(=O)n2CC(=O)NC1CCCCC1	none
CCOc1ccc(OCC(=O)OCC(=O)N2CCN(S(=O)(=O)c3ccc(C)cc3C)CC2)cc1	none (no result: pCIP destab, MIN6 prolif)
CSc1cccc(N2CC(C(=O)N3CCN(S(=O)(=O)c4ccccc4Cl)CC3)CC2=O)c1 (stereo unspecified)	none (no result: pCIP destab)
Cc1cc(C2(c3ccc(O)c(C)c3)C(=O)Nc3ccccc32)ccc1O	OPRM1-OPRD1 ag 20 | OPRM1-D1 ag cf inactive | HTR5A ag ctr2 inactive
CCCC(NCC(O)COc1ccc(-c2ccccc2)cc1)c1ccccc1 (stereo unspecified)	OPRM1-OPRD1 ag 22 | OPRM1-D1 ag cf inactive | HTR5A ag ctr2 inactive
COC(=O)C1=C(C)N(CCCC(=O)O)C(=O)NC1c1ccccc1OS(=O)(=O)c1ccccc1[N+](=O)[O-] (stereo unspecified)	OPRM1-OPRD1 ag 51 (no result: pCIP destab) | OPRM1-D1 ag cf 47 | HTR5A ag ctr2 inactive
COc1ccc(Oc2ccc3c(C(F)(F)F)cc(C(F)(F)F)nc3n2)cc1	none
Cc1cccc(C)c1NC(=S)N1CCCN(Cc2ccc(F)cc2)C1	none
COc1cccc(C(=O)Nc2ccc3c(c2)C(=O)c2ccccc2C3=O)c1	OPRM1-OPRD1 ag 38 | OPRM1-D1 ag cf 53 | HTR5A ag ctr2 inactive
C=CCN1N=C(c2ccc(NC(=O)c3ccccc3)cc2)CSC1=O	OPRM1-OPRD1 ag 55 | OPRM1-D1 ag cf inactive | HTR5A ag ctr2 inactive
CCCCNc1nc2c(S(=O)(=O)c3ccccc3)nnn2c2ccccc12	none
COc1ccc(C[C@H]2CN3C(=NC[C@@H]3Cc3ccccc3)N2CCNC(=O)c2ccc(C)c(Br)c2)cc1	OPRM1-OPRD1 ag 22 | OPRM1-D1 ag cf inactive | HTR5A ag ctr2 inactive
COc1ccc(Cl)cc1NC(=O)CN(C)C1CCS(=O)(=O)C1 (stereo unspecified)	none (no result: pCIP destab)
O=C1CCCN1CC(=O)N1CCCC(N2CCN(c3cccc(Cl)c3)CC2)C1 (stereo unspecified)	none
CCOc1ccccc1C(=O)NC(C(=O)N(C)c1c(N)n(Cc2ccccc2)c(=O)[nH]c1=O)C(C)C (stereo unspecified)	none (no result: pCIP destab, MIN6 prolif)
COc1ccc(C(CNC(=O)c2cccc(NS(=O)(=O)c3ccc(C)c(F)c3)c2)N(C)C)cc1 (stereo unspecified)	OPRM1-OPRD1 ag 70 (no result: pCIP destab) | OPRM1-D1 ag cf inactive | HTR5A ag ctr2 inactive
Cc1ccc(-c2nnc(SCC(=O)N/N=C/c3ccc(C)s3)n2-c2ccc(C)cc2)cc1	OPRM1-OPRD1 ag 18 | OPRM1-D1 ag cf inactive | HTR5A ag ctr2 inactive
Cc1cccc(C)c1NC(=O)CN(C)C(=O)C1CC(=O)N(c2cccc3ccccc23)C1 (stereo unspecified)	none (no result: pCIP destab)
CC(C)(C)c1ccc(S(=O)(=O)N2CCN(C(=O)C3=COCCO3)CC2)cc1	none (no result: pCIP destab)
